Results from article PMC11062922 (Nature Chemical Biology, 2023).
Like-named read-outs stand apart in the source and are kept apart here.

Tests used:
[1] = test system: NTRK1; conditions: read-out: apparent Kd, n = 1
[2] = test system: NUAK2; conditions: read-out: apparent Kd, n = 1
[3] = compound concentrations:100 nM and 1000 nM (sheet 'Lestaurtinib' of Supplementary Table 1),run:Lestaurtinib_02765_R2,Plate:MR026
[4] = compound concentrations:100 nM and 1000 nM (sheet 'Lestaurtinib' of Supplementary Table 1),run:Lestaurtinib_02766_R2,Plate:MR027
[5] = compound concentrations:100 nM and 1000 nM (sheet 'Lestaurtinib' of Supplementary Table 1),run:Lestaurtinib_02768_R1,Plate:MR028
[6] = compound concentrations:100 nM and 1000 nM (sheet 'Lestaurtinib' of Supplementary Table 1),run:Lestaurtinib_02768_R2,Plate:MR028
[7] = compound concentrations:100 nM and 1000 nM (sheet 'Lestaurtinib' of Supplementary Table 1),run:Lestaurtinib_02795_R1,Plate:MR022
[8] = compound concentrations:100 nM and 1000 nM (sheet 'Lestaurtinib' of Supplementary Table 1),run:Lestaurtinib_02795_R2,Plate:MR022
[9] = compound concentrations:100 nM and 1000 nM (sheet 'Lestaurtinib' of Supplementary Table 1),run:Lestaurtinib_02802_R3,Plate:MR029
[10] = compound concentrations:100 nM and 1000 nM (sheet 'Lestaurtinib' of Supplementary Table 1),run:Lestaurtinib_02896_R2,Plate:MR030

Lestaurtinib
potency estimated from few doses ([1]; compound concentrations:100 nM and 1000 nM (sheet 'Lestaurtinib' of Supplementary Table 1),run:Lestaurtinib_02748_R2,Plate:MR024): 951 nM | potency estimated from few doses ([1]; compound concentrations:100 nM and 1000 nM (sheet 'Lestaurtinib' of Supplementary Table 1),run:Lestaurtinib_02752_R1,Plate:MR025): 2130 nM | potency estimated from few doses [1, 3]: 528 nM | potency estimated from few doses [1, 4]: 1650 nM | potency estimated from few doses ([1]; compound concentrations:100 nM and 1000 nM (sheet 'Lestaurtinib' of Supplementary Table 1),run:Lestaurtinib_02766_R3,Plate:MR027): 1440 nM | potency estimated from few doses [1, 5]: 628 nM | potency estimated from few doses [1, 6]: 897 nM | potency estimated from few doses [1, 7]: 852 nM | potency estimated from few doses [1, 8]: 1240 nM | potency estimated from few doses ([1]; compound concentrations:100 nM and 1000 nM (sheet 'Lestaurtinib' of Supplementary Table 1),run:Lestaurtinib_02802_R1,Plate:MR029): 896 nM | potency estimated from few doses [1, 9]: 943 nM | potency estimated from few doses [1, 10]: 935 nM | potency estimated from few doses ([1]; compound concentrations:100 nM and 1000 nM (sheet 'Lestaurtinib' of Supplementary Table 1),run:Lestaurtinib_03172_R1,Plate:MR031): 1440 nM | potency estimated from few doses ([1]; compound concentrations:100 nM and 1000 nM (sheet 'Lestaurtinib' of Supplementary Table 1),run:Lestaurtinib_03172_R2,Plate:MR031): 662 nM | potency estimated from few doses ([1]; compound concentrations:100 nM and 1000 nM (sheet 'Lestaurtinib' of Supplementary Table 1),run:Lestaurtinib_03260_R1,Plate:MR033): 898 nM | potency estimated from few doses ([1]; compound concentrations:100 nM and 1000 nM (sheet 'Lestaurtinib' of Supplementary Table 1),run:Lestaurtinib_03260_R2,Plate:MR033): 635 nM | potency estimated from few doses ([2]; compound concentrations:100 nM and 1000 nM (sheet 'Lestaurtinib' of Supplementary Table 1),run:Lestaurtinib_02339_R1,Plate:MR001): 489 nM | potency estimated from few doses ([2]; compound concentrations:100 nM and 1000 nM (sheet 'Lestaurtinib' of Supplementary Table 1),run:Lestaurtinib_02339_R2,Plate:MR001): 23.7 nM | potency estimated from few doses ([2]; compound concentrations:100 nM and 1000 nM (sheet 'Lestaurtinib' of Supplementary Table 1),run:Lestaurtinib_02339_R3,Plate:MR001): 373 nM | potency estimated from few doses ([2]; compound concentrations:100 nM and 1000 nM (sheet 'Lestaurtinib' of Supplementary Table 1),run:Lestaurtinib_02364_R3,Plate:MR002): 260 nM | potency estimated from few doses ([2]; compound concentrations:100 nM and 1000 nM (sheet 'Lestaurtinib' of Supplementary Table 1),run:Lestaurtinib_02367_R1,Plate:MR003): 873 nM | potency estimated from few doses ([2]; compound concentrations:100 nM and 1000 nM (sheet 'Lestaurtinib' of Supplementary Table 1),run:Lestaurtinib_02367_R2,Plate:MR003): 382 nM | potency estimated from few doses ([2]; compound concentrations:100 nM and 1000 nM (sheet 'Lestaurtinib' of Supplementary Table 1),run:Lestaurtinib_02381_R1,Plate:MR004): 394 nM | potency estimated from few doses ([2]; compound concentrations:100 nM and 1000 nM (sheet 'Lestaurtinib' of Supplementary Table 1),run:Lestaurtinib_02381_R2,Plate:MR004): 113 nM | potency estimated from few doses ([2]; compound concentrations:100 nM and 1000 nM (sheet 'Lestaurtinib' of Supplementary Table 1),run:Lestaurtinib_02407_R2,Plate:MR005): 70.6 nM | potency estimated from few doses ([2]; compound concentrations:100 nM and 1000 nM (sheet 'Lestaurtinib' of Supplementary Table 1),run:Lestaurtinib_02422_R1,Plate:MR006): 77.8 nM | potency estimated from few doses ([2]; compound concentrations:100 nM and 1000 nM (sheet 'Lestaurtinib' of Supplementary Table 1),run:Lestaurtinib_02422_R2,Plate:MR006): 44.9 nM | potency estimated from few doses ([2]; compound concentrations:100 nM and 1000 nM (sheet 'Lestaurtinib' of Supplementary Table 1),run:Lestaurtinib_02437_R1,Plate:MR007): 140 nM | potency estimated from few doses ([2]; compound concentrations:100 nM and 1000 nM (sheet 'Lestaurtinib' of Supplementary Table 1),run:Lestaurtinib_02438_R1,Plate:MR008): 22.1 nM | potency estimated from few doses ([2]; compound concentrations:100 nM and 1000 nM (sheet 'Lestaurtinib' of Supplementary Table 1),run:Lestaurtinib_02443_R1,Plate:MR009): 70 nM | potency estimated from few doses ([2]; compound concentrations:100 nM and 1000 nM (sheet 'Lestaurtinib' of Supplementary Table 1),run:Lestaurtinib_02443_R2,Plate:MR009): 75.5 nM | potency estimated from few doses ([2]; compound concentrations:100 nM and 1000 nM (sheet 'Lestaurtinib' of Supplementary Table 1),run:Lestaurtinib_02443_R3,Plate:MR009): 696 nM | potency estimated from few doses ([2]; compound concentrations:100 nM and 1000 nM (sheet 'Lestaurtinib' of Supplementary Table 1),run:Lestaurtinib_02473_R2,Plate:MR010): 100 nM | potency estimated from few doses ([2]; compound concentrations:100 nM and 1000 nM (sheet 'Lestaurtinib' of Supplementary Table 1),run:Lestaurtinib_02473_R3,Plate:MR010): 53.1 nM | potency estimated from few doses ([2]; compound concentrations:100 nM and 1000 nM (sheet 'Lestaurtinib' of Supplementary Table 1),run:Lestaurtinib_02482_R1,Plate:MR011): 165 nM | potency estimated from few doses ([2]; compound concentrations:100 nM and 1000 nM (sheet 'Lestaurtinib' of Supplementary Table 1),run:Lestaurtinib_02482_R2,Plate:MR011): 98 nM | potency estimated from few doses ([2]; compound concentrations:100 nM and 1000 nM (sheet 'Lestaurtinib' of Supplementary Table 1),run:Lestaurtinib_02482_R3,Plate:MR011): 133 nM | potency estimated from few doses ([2]; compound concentrations:100 nM and 1000 nM (sheet 'Lestaurtinib' of Supplementary Table 1),run:Lestaurtinib_02487_R1,Plate:MR012): 87.5 nM | potency estimated from few doses ([2]; compound concentrations:100 nM and 1000 nM (sheet 'Lestaurtinib' of Supplementary Table 1),run:Lestaurtinib_02487_R2,Plate:MR012): 208 nM | potency estimated from few doses ([2]; compound concentrations:100 nM and 1000 nM (sheet 'Lestaurtinib' of Supplementary Table 1),run:Lestaurtinib_02487_R3,Plate:MR012): 85.6 nM | potency estimated from few doses ([2]; compound concentrations:100 nM and 1000 nM (sheet 'Lestaurtinib' of Supplementary Table 1),run:Lestaurtinib_02496_R1,Plate:MR013): 931 nM | potency estimated from few doses ([2]; compound concentrations:100 nM and 1000 nM (sheet 'Lestaurtinib' of Supplementary Table 1),run:Lestaurtinib_02496_R3,Plate:MR013): 50.7 nM | potency estimated from few doses ([2]; compound concentrations:100 nM and 1000 nM (sheet 'Lestaurtinib' of Supplementary Table 1),run:Lestaurtinib_02566_R3,Plate:MR014): 517 nM | potency estimated from few doses ([2]; compound concentrations:100 nM and 1000 nM (sheet 'Lestaurtinib' of Supplementary Table 1),run:Lestaurtinib_02572_R1,Plate:MR015): 368 nM | potency estimated from few doses ([2]; compound concentrations:100 nM and 1000 nM (sheet 'Lestaurtinib' of Supplementary Table 1),run:Lestaurtinib_02572_R2,Plate:MR015): 96.7 nM | potency estimated from few doses ([2]; compound concentrations:100 nM and 1000 nM (sheet 'Lestaurtinib' of Supplementary Table 1),run:Lestaurtinib_02584_R1,Plate:MR017): 207 nM | potency estimated from few doses ([2]; compound concentrations:100 nM and 1000 nM (sheet 'Lestaurtinib' of Supplementary Table 1),run:Lestaurtinib_02584_R3,Plate:MR017): 259 nM | potency estimated from few doses ([2]; compound concentrations:100 nM and 1000 nM (sheet 'Lestaurtinib' of Supplementary Table 1),run:Lestaurtinib_02601_R3,Plate:MR018): 396 nM | potency estimated from few doses ([2]; compound concentrations:100 nM and 1000 nM (sheet 'Lestaurtinib' of Supplementary Table 1),run:Lestaurtinib_02606_R1,Plate:MR019): 140 nM | potency estimated from few doses ([2]; compound concentrations:100 nM and 1000 nM (sheet 'Lestaurtinib' of Supplementary Table 1),run:Lestaurtinib_02606_R2,Plate:MR019): 121 nM | potency estimated from few doses ([2]; compound concentrations:100 nM and 1000 nM (sheet 'Lestaurtinib' of Supplementary Table 1),run:Lestaurtinib_02606_R3,Plate:MR019): 154 nM | potency estimated from few doses ([2]; compound concentrations:100 nM and 1000 nM (sheet 'Lestaurtinib' of Supplementary Table 1),run:Lestaurtinib_02624_R1,Plate:MR020): 92.2 nM | potency estimated from few doses ([2]; compound concentrations:100 nM and 1000 nM (sheet 'Lestaurtinib' of Supplementary Table 1),run:Lestaurtinib_02624_R2,Plate:MR020): 93.3 nM | potency estimated from few doses ([2]; compound concentrations:100 nM and 1000 nM (sheet 'Lestaurtinib' of Supplementary Table 1),run:Lestaurtinib_02624_R3,Plate:MR020): 72.9 nM | potency estimated from few doses ([2]; compound concentrations:100 nM and 1000 nM (sheet 'Lestaurtinib' of Supplementary Table 1),run:Lestaurtinib_02741_R1,Plate:MR023): 140 nM | potency estimated from few doses ([2]; compound concentrations:100 nM and 1000 nM (sheet 'Lestaurtinib' of Supplementary Table 1),run:Lestaurtinib_02741_R2,Plate:MR023): 124 nM | potency estimated from few doses ([2]; compound concentrations:100 nM and 1000 nM (sheet 'Lestaurtinib' of Supplementary Table 1),run:Lestaurtinib_02741_R3,Plate:MR023): 115 nM | potency estimated from few doses ([2]; compound concentrations:100 nM and 1000 nM (sheet 'Lestaurtinib' of Supplementary Table 1),run:Lestaurtinib_02748_R3,Plate:MR024): 59.8 nM | potency estimated from few doses ([2]; compound concentrations:100 nM and 1000 nM (sheet 'Lestaurtinib' of Supplementary Table 1),run:Lestaurtinib_02752_R2,Plate:MR025): 68.5 nM | potency estimated from few doses ([2]; compound concentrations:100 nM and 1000 nM (sheet 'Lestaurtinib' of Supplementary Table 1),run:Lestaurtinib_02765_R1,Plate:MR026): 298 nM | potency estimated from few doses [2, 3]: 316 nM | potency estimated from few doses ([2]; compound concentrations:100 nM and 1000 nM (sheet 'Lestaurtinib' of Supplementary Table 1),run:Lestaurtinib_02765_R3,Plate:MR026): 88.4 nM | potency estimated from few doses [2, 4]: 58.5 nM | potency estimated from few doses [2, 5]: 89.9 nM | potency estimated from few doses [2, 6]: 66.1 nM | potency estimated from few doses ([2]; compound concentrations:100 nM and 1000 nM (sheet 'Lestaurtinib' of Supplementary Table 1),run:Lestaurtinib_02768_R3,Plate:MR028): 146 nM | potency estimated from few doses [2, 7]: 93.4 nM | potency estimated from few doses [2, 8]: 95.4 nM | potency estimated from few doses ([2]; compound concentrations:100 nM and 1000 nM (sheet 'Lestaurtinib' of Supplementary Table 1),run:Lestaurtinib_02795_R3,Plate:MR022): 154 nM | potency estimated from few doses ([2]; compound concentrations:100 nM and 1000 nM (sheet 'Lestaurtinib' of Supplementary Table 1),run:Lestaurtinib_02802_R2,Plate:MR029): 79.5 nM | potency estimated from few doses [2, 9]: 69.5 nM | potency estimated from few doses ([2]; compound concentrations:100 nM and 1000 nM (sheet 'Lestaurtinib' of Supplementary Table 1),run:Lestaurtinib_02896_R1,Plate:MR030): 90.1 nM | potency estimated from few doses [2, 10]: 130 nM
